# Results filed as inconclusive are left out. Activity calls are given as the source filed them. The calls were made as follows: active = hit-call score of the fitted dose curve at least 0.9, where 1 is the maximum; inconclusive = response in the unintended direction; inactive = score below 0.9.
# How the values were obtained:
# THRA (gene 7067) = THRA (gene 7067) (UniProt P10827); assay: TOX21_TRA_COA_Antagonist_Followup_ratio: Tox21 Thyroid Hormone Receptor alpha Antagonism through Coactivator Recruitment Follow-Up Assay, Ratio (AID 2283953)
# Chain of THRA (gene 7067) (P10827 whole entry, looked up, the tested form may be a part): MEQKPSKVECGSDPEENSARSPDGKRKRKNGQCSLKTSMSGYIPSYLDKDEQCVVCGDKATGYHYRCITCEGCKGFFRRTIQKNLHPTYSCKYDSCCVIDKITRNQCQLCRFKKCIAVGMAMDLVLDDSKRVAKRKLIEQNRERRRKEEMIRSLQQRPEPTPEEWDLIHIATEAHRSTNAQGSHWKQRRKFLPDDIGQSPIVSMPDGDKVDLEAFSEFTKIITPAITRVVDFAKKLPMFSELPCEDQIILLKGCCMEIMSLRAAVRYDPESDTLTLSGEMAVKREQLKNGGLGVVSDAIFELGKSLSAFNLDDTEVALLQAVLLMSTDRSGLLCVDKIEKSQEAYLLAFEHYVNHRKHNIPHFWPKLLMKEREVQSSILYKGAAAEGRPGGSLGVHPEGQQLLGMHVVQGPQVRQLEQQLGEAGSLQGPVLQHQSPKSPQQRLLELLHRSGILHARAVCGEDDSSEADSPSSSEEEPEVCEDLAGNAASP
# Outline: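 520:495 nm emission ratio (excitation 340 nm) reports fluorescein-SRC-2 peptide recruitment to GST-TRα LBD by TR-FRET with Tb anti-GST antibody. Values were normalized to DMSO (0%) and T3 control wells (100%); loss of signal indicated antagonism.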
# [1] = biological target: Retinoic acid receptor RXR-alpha (Homo sapiens) (UniProt P19793); assay: TOX21_TR_RXR_BLA_Antagonist_Followup_ratio: Tox21 Thyroid Hormone Receptor beta Retinoid X Receptor alpha (RXRa) Antagonism Beta-lactamase (BLA) Follow-Up Assay, Ratio (AID 2283972)
# Chain of Retinoic acid receptor RXR-alpha (Homo sapiens) (P19793 whole entry, looked up): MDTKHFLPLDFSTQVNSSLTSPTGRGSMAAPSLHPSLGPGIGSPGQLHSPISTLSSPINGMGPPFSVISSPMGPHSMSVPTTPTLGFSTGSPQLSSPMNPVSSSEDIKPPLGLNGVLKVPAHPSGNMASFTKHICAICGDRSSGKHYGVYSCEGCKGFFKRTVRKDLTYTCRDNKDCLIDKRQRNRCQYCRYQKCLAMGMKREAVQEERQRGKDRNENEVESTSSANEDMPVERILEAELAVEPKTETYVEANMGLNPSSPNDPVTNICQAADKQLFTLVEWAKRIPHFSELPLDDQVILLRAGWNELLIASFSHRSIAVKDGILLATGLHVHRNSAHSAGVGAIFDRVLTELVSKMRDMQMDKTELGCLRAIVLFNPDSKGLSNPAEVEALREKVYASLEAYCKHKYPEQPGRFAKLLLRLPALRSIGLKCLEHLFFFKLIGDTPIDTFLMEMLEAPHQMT
# Outline: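 RXRa-UAS-bla HEK293T cells, 2,500/well in phenol red-free DMEM with 2% charcoal-stripped FBS, 5 h attachment, then compounds (11 concentrations, triplicate) for 16 h at 37C; FRET-B/GCCF4-AM substrate 2 h RT; 460:530 nm ratio, loss of signal vs DMSO.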
# [2] = TOX21_TR_RXR_BLA_Antagonist_Followup_viability: Viability Assessment in the Tox21 Thyroid Hormone Receptor beta Retinoid X Receptor alpha (RXRa) Antagonism Beta-lactamase (BLA) Follow-Up Assay (AID 2283979)
# Outline: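 Follow-up compounds (11 concentrations, triplicate) were incubated 16 h at 37C/5% CO2 with HEK293T RXRa-bla cells seeded at 2,500/well in charcoal-stripped-serum medium. ATP content by CellTiter-Glo luminescence gave viability; curves fitted in both directions against DMSO.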
# [3] = CCTE_Simmons_CellTiterGLO_HEK293T: Viability Assessment in CCTE's Assays for Thyroperoxidase (TPO) Inhibition, Simmons Lab (AID 2283665)
# Outline: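 HEK293T cells in DMEM with 1% FBS, dosed 24 h at 37C with 8 concentrations, 5 nM–87.5 uM final, 0.5% DMSO. ATP measured by CellTiter Glo luminescence; loss of signal vs DMSO, three biological replicates.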
# [4] = biological target: human Androgen Receptor (AR), AR (gene 367) (UniProt P10275); assay: ATG_hAR_XSP1: Attagene TRANS-FACTORIAL Multi-Species (XSP1) HepG2 Assay for human Androgen Receptor (AR) (AID 2283785)
# Chain of human Androgen Receptor (AR), AR (gene 367) (P10275 whole entry, looked up): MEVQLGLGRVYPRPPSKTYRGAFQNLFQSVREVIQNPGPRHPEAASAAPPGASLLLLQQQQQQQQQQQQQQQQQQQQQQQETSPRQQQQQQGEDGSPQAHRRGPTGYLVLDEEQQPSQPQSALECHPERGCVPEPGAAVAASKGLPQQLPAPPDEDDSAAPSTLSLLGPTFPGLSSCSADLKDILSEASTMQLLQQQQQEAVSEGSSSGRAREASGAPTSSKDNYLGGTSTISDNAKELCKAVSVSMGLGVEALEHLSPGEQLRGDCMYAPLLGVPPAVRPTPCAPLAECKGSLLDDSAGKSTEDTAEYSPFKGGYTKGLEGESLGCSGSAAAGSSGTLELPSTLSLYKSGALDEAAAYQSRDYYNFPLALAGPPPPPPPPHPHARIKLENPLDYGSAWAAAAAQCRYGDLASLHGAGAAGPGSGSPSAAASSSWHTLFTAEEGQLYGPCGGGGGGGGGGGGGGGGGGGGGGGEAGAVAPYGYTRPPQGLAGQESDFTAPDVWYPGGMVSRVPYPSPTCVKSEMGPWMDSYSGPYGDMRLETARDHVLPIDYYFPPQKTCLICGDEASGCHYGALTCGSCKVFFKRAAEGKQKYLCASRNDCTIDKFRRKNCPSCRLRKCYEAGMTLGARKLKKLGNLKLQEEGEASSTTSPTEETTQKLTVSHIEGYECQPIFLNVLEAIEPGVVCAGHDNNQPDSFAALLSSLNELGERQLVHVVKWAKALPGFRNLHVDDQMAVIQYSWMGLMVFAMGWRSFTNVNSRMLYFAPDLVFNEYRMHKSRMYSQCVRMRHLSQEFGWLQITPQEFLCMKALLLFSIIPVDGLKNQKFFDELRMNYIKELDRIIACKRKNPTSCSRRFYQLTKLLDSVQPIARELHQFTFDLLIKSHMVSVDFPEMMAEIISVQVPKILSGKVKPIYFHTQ
# [5] = biological target: Thyroid hormone receptor alpha (Rattus norvegicus) + Thyroid hormone receptor beta (Rattus norvegicus) (UniProt P18113+P63059); assay: TOX21_TR_LUC_GH3_Agonist_Followup: Tox21 GH3 Thyroid Hormone Receptor Agonism Luciferase Follow-Up Assay (AID 2283939)
# Chain of Thyroid hormone receptor alpha (Rattus norvegicus) + Thyroid hormone receptor beta (Rattus norvegicus) (P63059 whole entry, looked up): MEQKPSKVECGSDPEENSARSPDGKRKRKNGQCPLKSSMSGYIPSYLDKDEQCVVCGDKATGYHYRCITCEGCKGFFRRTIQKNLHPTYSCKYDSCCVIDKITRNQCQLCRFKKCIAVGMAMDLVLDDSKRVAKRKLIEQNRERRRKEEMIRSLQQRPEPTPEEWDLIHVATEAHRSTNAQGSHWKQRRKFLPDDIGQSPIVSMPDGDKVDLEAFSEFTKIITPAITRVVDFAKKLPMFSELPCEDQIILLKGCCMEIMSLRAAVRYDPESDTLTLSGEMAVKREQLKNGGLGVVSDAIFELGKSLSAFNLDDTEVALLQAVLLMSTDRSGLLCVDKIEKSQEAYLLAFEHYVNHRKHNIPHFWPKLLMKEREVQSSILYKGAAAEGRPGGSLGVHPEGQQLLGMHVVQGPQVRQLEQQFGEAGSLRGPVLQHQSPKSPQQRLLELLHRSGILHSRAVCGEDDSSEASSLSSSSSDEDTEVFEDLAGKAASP
# Chain of Thyroid hormone receptor alpha (Rattus norvegicus) + Thyroid hormone receptor beta (Rattus norvegicus) (P18113 whole entry, looked up): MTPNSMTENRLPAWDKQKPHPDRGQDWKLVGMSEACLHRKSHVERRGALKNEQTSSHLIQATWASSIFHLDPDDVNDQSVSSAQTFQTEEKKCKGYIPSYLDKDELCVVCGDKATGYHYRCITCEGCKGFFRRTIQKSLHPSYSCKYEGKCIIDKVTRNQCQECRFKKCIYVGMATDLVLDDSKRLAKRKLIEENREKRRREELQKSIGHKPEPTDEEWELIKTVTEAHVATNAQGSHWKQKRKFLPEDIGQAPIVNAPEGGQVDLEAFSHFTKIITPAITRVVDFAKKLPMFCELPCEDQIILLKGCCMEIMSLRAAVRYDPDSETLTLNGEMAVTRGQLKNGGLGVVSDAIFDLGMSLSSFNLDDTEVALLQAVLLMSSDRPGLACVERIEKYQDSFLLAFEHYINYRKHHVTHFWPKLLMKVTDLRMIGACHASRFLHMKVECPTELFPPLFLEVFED
# Outline: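 Rat GH3 cells (1,500/well) in serum-free assay medium, treated with 15-point series, 92 uM to 5 nM final, for 24 h at 37C. Luciferase via ONE-Glo luminescence; gain of signal fitted against DMSO, T3 positive control.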
# [6] = TOX21_TR_RXR_BLA_Agonist_Followup_viability: Viability Assessment in the Tox21 Thyroid Hormone Receptor beta Retinoid X Receptor alpha (RXRa) Agonism Beta-lactamase (BLA) Follow-Up Assay (AID 2283970)
# Outline: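 RXRa-UAS-bla HEK293T cells, 2,500/well in phenol red-free DMEM with 2% charcoal-stripped FBS, dosed for 16 h at 37C. Viability measured by CellTiter-Glo ATP luminescence; fitted bidirectionally against DMSO baseline, loss of signal indicating cytotoxicity.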
# [7] = CCTE_Deisenroth_AIME_96WELL_CTox_Active: Cytotoxicity Assessment (CTOX) in CCTE's 96-well Estrogen Receptor Transactivation Assay with AIME metabolic competence (metabolism positive), Deisenroth Lab (AID 2284028)
# Outline: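 Chemicals (0.002–200 uM) were first incubated 2 h with alginate-immobilized phenobarbital/beta-naphthoflavone-induced male rat liver S9; conditioned medium then went onto VM7Luc4E2 cells for 24 h, with viability read by protease-substrate fluorescence, fitted bidirectionally.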
# [8] = CCTE_Deisenroth_AIME_96WELL_CTox_Inactive: Cytotoxicity Assessment (CTOX) in CCTE's 96-well Estrogen Receptor Transactivation Assay without AIME metabolic competence (metabolism negative), Deisenroth Lab (AID 2284029)
# Outline: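 Chemicals (0.002 - 200 uM, 10 points) incubated 2 h with alginate-water microspheres (no S9), then medium moved onto VM7Luc4E2 cells for 24 h. Viability by protease-substrate cleavage to fluorescent probe; bidirectional fitting.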
# [9] = CCTE_Shafer_MEA_acute_AB: CCTE's Alamar Blue Assay for Cytotoxicity in the Neural Acute Assay, Shafer Lab (AID 2284069);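 also: active compounds lower the viability signal compared with DMSO wells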
# Outline: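 Cytotoxicity endpoint for acute MEA exposures of primary rat cortical neurons on day 13 or 15. Resazurin reduction is read fluorescently at 544/590 nm, with DMSO as the negative-control baseline.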
# [10] = CCTE_Shafer_MEA_dev_LDH: CCTE's Lactate Dehydrogenase Assay for Cytotoxicity in the Neural Network Formation Assay, Shafer Lab (AID 2284068);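 also: exposure for twelve days from plating with re-dosing on DIV 5 and 9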
# Outline: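 Developing rat cortical networks on MEA plates are exposed to compound for 12 days from plating. LDH activity is measured spectrophotometrically, with DMSO as baseline.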
structure (smiles),measurement,setting,value
CC[n+]1ccccc1,outcome,THRA (gene 7067),inactive
same,outcome,[1],inactive
same,outcome,[2],inactive
Cc1ccc2cc3c(ccc4ccccc43)c3c2c1CC3,outcome,[3],inactive
CC1(C)C(C=C(Cl)Cl)C1C(=O)OCc1cccc(Oc2ccccc2)c1 (stereo unspecified),outcome,[4],inactive
O=C(O)CCCCCCNC1c2ccccc2CCc2ccccc21,outcome,[5],inactive
same,outcome,[6],inactive
CCC(C)(C)c1cc(-n2nc3ccccc3n2)c(O)c(C(C)(C)CC)c1,outcome,[7],inactive
same,outcome,[8],inactive
CP(=O)(O)CCC(N)C(=O)O (stereo unspecified),outcome,[9],inactive
C=CCN1CC[C@]23c4c5ccc(O)c4O[C@H]2C(=O)CC[C@@]3(O)[C@H]1C5,outcome,[10],inactive

# From PubChem BioAssay (EPA / NIEHS)
